Shiga toxin inh = Shiga toxin inhibition; inhibition, % at 38.7 µM; Vero cells, Shiga toxin protein synthesis inhibition reporter; actives 9.2% (n = 290,000); in the data active means inhibition mostly above about 28%, no sharp cut-off; inactive means mostly below about 43%; further: 0% is about no effect
NS1 inh = influenza NS1 inhibition | AID 2326 | Potency, µM (highest dose often 46.1 µM), inactives show at the top dose activity, positive = more growth | actives 0.4% (n = 270,000); calls by dose curve; further: potency means the concentration at half of the fitted maximal effect; actives are rising curves; nearly all actives have a fitted effect of over 50% in size
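Read-out: OD600 growth recovery of NS1-expressing budding yeast. Cells grown overnight at 30C in -URA glucose medium, washed, resuspended and diluted 1:100 in 2% galactose assay medium, pH 6.0. Same strain lacking NS1 served as positive control.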
Pf growth 48h = P. falciparum growth inhibition at 48 hours (one generation); P. falciparum luciferase growth in erythrocytes, 48 h; Potency, µM (series often up to 28.7 µM), without a hit: at the top dose activity change, negative = inhibition, hits mostly inhibitors; actives 5.9% (n = 310,000); AID 504832; further: potency means the concentration at half of the fitted maximal effect; on the % scale 0 is the no-effect control and ±100 the full control effect
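Luciferase-expressing parasites in RBCs, 2% Hct / 0.1% parasitemia final; RPMI 1640 + 0.5% Albumax; 37 C, 5% CO2, one generation; luminescence read-out, lower signal = inhibition.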
Pf growth 96h = P. falciparum growth inhibition at 96 hours | P. falciparum luciferase reporter growth, 96 h | actives 6.9% (n = 320,000) | AID 504834 | Potency, µM (top dose mostly 28.7 µM), for inactives: at the top dose activity change, negative = inhibition, usual class: inhibitors; further: potency means the concentration at half of the fitted maximal effect; on the % scale 0 is the no-effect control and ±100 the full control effect
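Erythrocytes infected with luciferase-expressing P. falciparum were dispensed at 2% hematocrit and 0.05% parasitemia (final), then incubated with compounds 96 hours at 37 C in 5% CO2. Luminescence after detection reagent addition reported growth.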
SARS PLpro yeast = SARS-CoV PLP inhibition in yeast; S. cerevisiae expressing SARS-CoV PLpro, growth rescue; Potency, µM (titrated, usually from 32.9 µM), for the others: top-dose activity, positive = growth rescue, hits mostly activators; actives 0.19% (n = 330,000); AID 485353; calls by dose curve; further: potency means the concentration at half of the fitted maximal effect; 0% is about no effect; nearly all actives have a fitted effect of over 55% in size
CHX counter = counter-screen hit for Shiga toxin inhibitors, cycloheximide | cell reporter, cycloheximide protein synthesis inhibition counterscreen | actives 12% (n = 300,000) | max response, %; in the data active means max response mostly above about 13%, no sharp cut-off; inactive means mostly below about 14%; further: read at 38.3 µM for the half of the compounds with a filed dose; 0% is about no effect
Active calls of the source: *; i = inactive; ? = inconclusive; nt = not tested or not shown; [ ] = remark or other dose. Sampled rows, rich in hits. Any-hit rate of the full collection: about 21%. Unless noted, the call rests on the fitted dose curve; in most records, active means well fitted inhibition curve with a large enough effect; inconclusive means small, poorly fitted or top-dose-only effect, or another doubt; inactive means no such curve, though single readings can be large or run the other way.

SMILES	Shiga toxin inh	NS1 inh	Pf growth 48h	Pf growth 96h	SARS PLpro yeast	CHX counter
CCCCNC(=O)[C@@H]1CSC2c3ccccc3C(=O)N21 (stereo not given in full)	-4	3%	-1%	27%	-1%	-4
CC(C)Cn1c(-c2ccccc2F)n[nH]c1=S	-6	-2%	4%	nt	3%	-3
Nc1c(-c2ccccc2)cnn1-c1cccc(C(F)(F)F)c1	83*	5%	123%	233%	-13%	68*
COCCN1CN(S(=O)(=O)c2ccccc2)c2nc3ccccc3nc21	7	-32%	-13%	-42%	1%	5
O=C(COC(=O)c1cccnc1Cl)Nc1cc(S(=O)(=O)N2CCCCC2)ccc1Cl	-12	4%	-1%	4%	0%	-4
CCC(=O)n1nc(-c2ccc(OC)cc2)nc1SC	42*	-2%	187%	-28%	6%	30*
Cc1cccc(CN2CCc3c(OCC(=O)N4CCCc5ccccc54)cccc3C2=O)c1	28	17%	12µM*	?	-14%	14*
Clc1nnc(N/N=C/c2ccccc2)c2ccccc12	65	-10%	nt	9%	-3%	47*
CCOC(=O)c1[nH]c(C)c(/C(O)=C2\C(=O)C(=O)N(CCCN3CCOCC3)C2c2cccs2)c1C (stereo not given)	57	1%	24%	?	-2%	19*
C/C(=N/NC(=O)NC12CC3CC(CC(C3)C1)C2)c1ccccc1	29	0%	?	0.74µM*	3%	-2
CCOC(=O)c1cc2c(=O)n3cccc(C)c3nc2n(CCOC)c1=NC(C)=O	13	-2%	?	6.6µM*	-1%	1
Cc1cc(NC(=S)NC(=O)CC(C)C)ccc1Br	115*	10%	0%	?	11%	32*
Cc1cc(Cl)ccc1OCc1nnc(-c2ccccc2C)o1	nt	nt	41%	55%	2%	nt
COCCNC(=O)C1CC(c2cccc([N+](=O)[O-])c2)=NO1 (stereo not given)	-21	8%	-1%	24%	1%	-3
CNn1cnc2ccsc2c1=O	6	11%	-11%	-25%	-1%	-2
Cn1cc(CCNC(=O)c2ccc3nc(Cc4ccccc4F)oc3c2)cn1	92*	-18%	64%	1.9µM*	-3%	30*
O=C(NNC(=O)C1C2CCC(C2)C1C(=O)O)c1cccc(Cl)c1 (stereo not given)	58	-1%	19%	20%	-1%	19*
CC(C)C(NC(=O)CN1C(=O)c2ccccc2C1=O)c1ccccc1 (stereo not given)	-6	0%	26%	26%	1%	-3
COc1ccc(OCC(=O)Nc2nccs2)cc1	6	-7%	110%	30%	-2%	12
COc1ccc(CNC(=O)CCCn2c(SCC#N)nc3cc4c(cc3c2=O)OCO4)cc1	-5	24%	-10%	?	0%	13
N#Cc1ccccc1NC(=O)c1ccc(-c2ccccc2Cl)o1	123*	-14%[9.22 µM]	146%	nt	-6%	30*
CC(=O)c1ccc(OC(=O)C2CSC3(C)CCC(=O)N23)cc1 (stereo not given)	nt	nt	-9%	-18%	-2%	nt
Cc1nc2c3ccccc3nc(NNC(=O)CCC(=O)NC(C)C)n2n1	-5	?	32%	6.6µM*	2%	-2
Cc1ccc(S(=O)(=O)Cn2nnnc2C(CC(C)C)N2CCN(C)CC2)cc1 (stereo not given)	10	0%	?	i	0%	-3
COc1ccc(-c2csc(NC(C)=O)n2)cc1OC	20	-6%	29%	nt	-4%	21*
SMILES	Shiga toxin inh	NS1 inh	Pf growth 48h	Pf growth 96h	SARS PLpro yeast	CHX counter
COC(=O)c1sc(NC(=O)COc2ccc(C)cc2)nc1C	-5	-18%	nt	25%	-12%	-1
COc1ccc(CC(=O)NNC(=O)c2cccnc2)cc1OC	-4	8%	29%	34%	0%	-2
N#C/C(=C\c1ccc([N+](=O)[O-])cc1)c1ccccn1	49*	nt	-17%	1%	-3%	29*
CCOC(=O)N1CCN(C(=O)CSc2ccc(-c3ccc(OC)cc3)nn2)CC1	26	nt	?	?	0%	17
Cc1c(C(=O)/C=C/N(C)C)nnn1-c1ccc(Cl)cc1C#N	8	0%	?	?	-2%	1
COCCCNC(=O)/C=C1\Sc2ccccc2N(Cc2ccccc2F)C1=O	44	nt	43%	-11%	0%	32*
CNC(=S)N/N=C(\C)c1ccc(C(C)(C)C)cc1	30*	-3%	-9%	?	19%	24*
CC(C)(C)NC(=O)NC(=O)COC(=O)CCC1CCCC1	-5	-31%	3%	-8%	0%	-1
CCOc1ccc(NC(=O)CSc2nccn2C)cc1	48*	4%	166%	179%	12%	42*
CC(NC(=O)c1ccc(OC2CCN(Cc3ccccn3)CC2)cc1)c1ccccc1 (stereo not given)	-10	-1%	?	12µM*	0%	0
Cc1cc(Nc2ccccc2)n(-c2ccccc2)n1	-11	-12%	-13%	29%	-2%	-3
Cc1ccc(S(=O)(=O)N2CCN(C(=S)NCC3CCCO3)CC2)cc1 (stereo not given)	nt	nt	3.7µM*	3.3µM*	4%	nt
c1ccc(Cn2nnnc2C(c2cccnc2)N2CCN(c3ccccc3)CC2)cc1 (stereo not given)	-16	-154%	13µM*	nt	-12%	12
COc1ccc(C2c3ccc4ccccc4c3Oc3ncn(CCO)c(=N)c32)cc1 (stereo not given)	-8	3%	?	0%	-3%	-1
CCN(CC(=O)Nc1ccccc1C(F)(F)F)C(=O)c1ccc2[nH]c3c(c2c1)CC(C)CC3 (stereo not given)	nt	nt	15µM*	?	6%	nt
O=[N+]([O-])c1ccc2c(c1)nc1n2CCN(C2CCCCC2)C1	49*	3%	?	-9%	0%	37*
O=C(COc1ccc([N+](=O)[O-])cc1)NCCc1nc2ccccc2[nH]1	30	1%	0%	130%	2%	-2
O=C1[C@@H]2Cc3c([nH]c4ccccc34)C(c3ccccc3)N2C(=O)CN1CCO (stereo not given in full)	-5	3%	5%	-2%	1%	-3
NC(=O)CC(NC(=O)Cc1ccc(Cl)cc1)c1ccc(N2CCC(Cc3ccccc3)CC2)c([N+](=O)[O-])c1 (stereo not given)	1	8%	33%	?	-10%	-1
COc1cc(NC(=O)c2cc3cccc(OC)c3o2)cc(C(=O)Nc2cccc(C(F)(F)F)c2)c1	-3	3%	13µM*	10µM*	1%	-3
CCOC(=O)c1cncc(C(=O)O)c1	-5	-15%	26%	43%	9%	-1
CC(=O)Nc1ccc(NC(=O)C(C)OC(=O)CCCOc2ccc(Cl)cc2C)cc1 (stereo not given)	nt	nt	3%	13%	-7%	nt

Screens from PubChem BioAssay.
